Most compounds without a hit are left out; they make up all but 12% or so of the library.
HCV inhibitor: HCV inhibition | Huh7.5.1 HCVcc-Cre infection, luciferase reporter, 44 h | Potency, µM (doses to about 41.8 µM), usual class: inhibitors | AID 651820 | 340,000 compounds, 3.4% hits
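Luciferase read-out (15 sec integration) after a 15 min room-temperature substrate step quantifies HCVcc-Cre infection. Cells, 1,000 per well, had compound added 4 h post-plating, then virus at ~0.5 moi, and were cultured 44 h.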
Pf growth 48h: P. falciparum growth inhibition at 48 hours (one generation); AID 504832; Potency, µM (highest dose often 28.7 µM), hits mostly inhibitors; 310,000 compounds, 5.9% hits; P. falciparum luciferase growth in erythrocytes, 48 h
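Read-out is firefly luciferase luminescence from an integrated reporter in P. falciparum, so falling signal marks reduced parasite growth. Infected erythrocytes were at 2% hematocrit and 0.1% parasitemia (final) in Albumax-supplemented RPMI 1640.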
Pf growth 96h: P. falciparum growth inhibition at 96 hours | P. falciparum luciferase reporter growth, 96 h | Potency, µM (top dose mostly 28.7 µM), usual class: inhibitors | 320,000 compounds, 6.9% hits
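Two parasite generations (96 h, 37 C, 5% CO2) of compound exposure in infected erythrocytes (0.05% parasitemia, 2% hematocrit). Luciferase-reporter P. falciparum; decreased luminescence indicates inhibited growth, aimed at apicoplast-acting delayed death.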
AMA1 RON2 block: AMA1-RON2 (P. falciparum) interaction inhibition. Potency, µM (highest dose often 58.2 µM), most hits filed as inhibitors. AID 720542. 360,000 compounds, 0.2% hits. AlphaScreen AMA1-biotinylated RON2 peptide binding; further: nearly all actives have a fitted effect of over 45% in size
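AMA1 (3D7) with his tag at 25 nM final met compounds first, then biotinylated RON2 peptide at 25 nM; detection used donor plus acceptor beads, 10 µg/mL apiece, read by AlphaScreen after 30 min at room temperature.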
SARS PLP yeast: blocks SARS-CoV papain-like protease in a yeast assay; S. cerevisiae expressing SARS-CoV PLpro, growth rescue; Potency, µM (doses to about 32.9 µM), actives largely listed as activators; 330,000 compounds, 0.19% hits; calls by dose curve; further: nearly all actives have a fitted effect of over 55% in size
NS1 inh: blocks influenza NS1 protein function; 270,000 compounds, 0.4% hits; AID 2326; Potency, µM (titrated, usually from 46.1 µM); calls by dose curve; further: actives are rising curves; nearly all actives have a fitted effect of over 50% in size
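Growth recovery, yeast-based: influenza A NS1 expressed in S. cerevisiae causes slow growth, and suppressors are detected by OD600. The parent strain without NS1 is used as positive control.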
Of the large screens only hits and unclear results are named; the others gave an inactive call. Unless noted, the call rests on the fitted dose curve; in most records, active means well fitted curve in the direction sought with a large enough effect; inconclusive means small, poorly fitted or top-dose-only effect, or another doubt; inactive means no such curve, though single readings can be large; an effect the other way counts as inactive or inconclusive.

COc1ccc2c(c1)[C@H]1[C@H](CO2)[C@H](c2ccccc2)[C@]2(C)C(=O)Nc3cc(OC)c(OC)cc3C(=O)N12	HCV inhibitor 10µM, Pf growth 48h 9.3µM, Pf growth 96h inconclusive (no result: NS1 inh)
CCN(CC)c1ccc(/C=N/N2CC(=O)NC2=S)cc1	Pf growth 48h inconclusive, Pf growth 96h 3.7µM (no result: NS1 inh)
CCOC(=O)c1cnc(N(C)C)nc1SC(=N)N	none (no result: HCV inhibitor, Pf growth 48h, Pf growth 96h, AMA1 RON2 block, SARS PLP yeast)
Cn1c(C(=O)NC2CCCCC2)cc2c(=O)n(C)c3ccccc3c21	HCV inhibitor inconclusive, Pf growth 96h 10.4µM (no result: Pf growth 48h)
COc1ccc(C(C(=O)NCc2ccccc2)N(C(=O)c2snc(C(N)=O)c2N)c2ccccc2OC)cc1 (stereo not drawn)	HCV inhibitor inconclusive, Pf growth 48h 5.22µM, AMA1 RON2 block inconclusive
O=C(c1ccoc1)N1CCCC(N2CCN(c3cccc(Cl)c3)CC2)C1 (stereo not drawn)	none
CCOC(=O)Nc1ccc2c(c1)N(C(=O)CN(C)C)c1ccccc1CC2	Pf growth 96h 10µM
Cc1cc2c(cc(C(=O)OC(C(=O)NCC3CCCO3)C(C)C)n2C)o1 (stereo not drawn)	HCV inhibitor inconclusive, Pf growth 96h inconclusive
Cc1ccc2nc(C3CCCN(C(=S)Nc4cccc(C)c4C)C3)[nH]c2c1 (stereo not drawn)	HCV inhibitor 1.78µM
CN1C2=C(C#N)C(c3ccccc3)(C(F)(F)F)NC(=O)N2c2ccccc21 (stereo not drawn)	Pf growth 96h 7.38µM (no result: Pf growth 48h)
O=[N+]([O-])c1ccc(N2CCN(CCOc3nonc3-c3ccccc3)CC2)c(Cl)c1	HCV inhibitor 6.3µM, Pf growth 96h inconclusive
Cc1cc(C(=O)NCCCN2CCOCC2)n(-c2ccccc2)n1	none
CCc1nc2ccccc2c(=O)n1/N=C/c1ccc(Cl)cc1	none (no result: Pf growth 48h, Pf growth 96h, SARS PLP yeast, NS1 inh)
COC(=O)c1cc(-n2cccc2)ccc1N1CCOCC1	none
CC(C)CCN(C(=O)COc1ccc(C#N)cc1)c1c(N)n(Cc2ccccc2)c(=O)[nH]c1=O	none (no result: HCV inhibitor, AMA1 RON2 block)
O=C(Nc1c(C(=O)c2ccccc2)oc2ccccc12)c1cc(-c2ccccc2O)n[nH]1	Pf growth 48h 1.47µM, Pf growth 96h 0.657µM
Cc1ccccc1NC(=O)Cc1nc(COC(=O)c2cccc(O)c2)cs1	HCV inhibitor inconclusive, Pf growth 48h inconclusive (no result: NS1 inh)
Nc1nc(-c2ccco2)nn1S(=O)(=O)c1ccc(Cl)cc1	none
CCCc1nc2ccccc2c(=O)n1/N=C/c1ccccc1O	HCV inhibitor inconclusive, Pf growth 48h 12µM (no result: Pf growth 96h)
CCCCOc1ccc(OCCSc2nc3ccccc3n2CC(=O)O)cc1	Pf growth 96h inconclusive
O=C1CC(=O)Nc2cc(S(=O)(=O)Nc3cccc(C(F)(F)F)c3)ccc2N1	none
CCCOc1cccc(-c2cc(-c3n[nH]c(=S)n3CC)c3ccccc3n2)c1	HCV inhibitor inconclusive, Pf growth 48h 10.4µM, Pf growth 96h 3.7µM
O=S(=O)(c1cccc(F)c1)N1CCN(Cc2cc3c(cc2Br)OCCO3)CC1	Pf growth 48h 9.3µM, Pf growth 96h inconclusive (no result: NS1 inh)
CCCc1nc2ccccc2c(=O)n1/N=C/c1c(C)[nH]n(-c2ccc(C)cc2)c1=O	Pf growth 96h 3.7µM
COc1ccc(N(CC(=O)Nc2ccc(F)c(Cl)c2)S(=O)(=O)c2c(C)noc2C)cc1	Pf growth 48h inconclusive, Pf growth 96h inconclusive
CCc1noc(C)c1C(=O)N1CCSC1=Nc1cccc(Cl)c1C	Pf growth 48h inconclusive, Pf growth 96h 2.94µM
Oc1ccc(N=Nc2ccccc2C(F)(F)F)c2cccnc12	HCV inhibitor 3.2µM, Pf growth 48h 1.5µM, Pf growth 96h 0.93µM
Cc1ccccc1C(=O)N1CCC(C(=O)N(CC(C)C)c2c(N)n(Cc3ccccc3)c(=O)[nH]c2=O)CC1	Pf growth 48h inconclusive (no result: NS1 inh)
COc1cc(C(=O)OCCCN(C)C)cc(OC)c1OC	NS1 inh inconclusive
C=Cn1c(C(=O)O)cc(CC)c1-c1ccccc1	Pf growth 96h 1.5µM
Cc1nnc(N(C)C(=O)c2ccc3c(c2)OCO3)s1	none
O=c1[nH]cnc2scc(-c3ccccc3)c12	Pf growth 48h 2.6µM
CCOC(=O)c1cc(C)n(Cc2ccc(OCC)c(OC)c2)c1C	HCV inhibitor 11µM, Pf growth 48h 1.7µM (no result: Pf growth 96h)
Cn1nc(CC(=O)NC2CCCCCC2)c2ccccc2c1=O	HCV inhibitor 3.16µM (no result: Pf growth 48h)
COc1ccc(S(=O)(=O)N2CCOCC2)cc1NC(=O)Cc1ccc2c(c1)OCCO2	Pf growth 48h inconclusive (no result: NS1 inh)
O=C(CN1C(=O)COc2ccccc21)NCCCN1CCCCC1	Pf growth 96h 1.04µM
O=C(CCC(=O)N1CCCCC1)Nc1ccc(Cl)c(Cl)c1	Pf growth 96h 12µM
CCOCCCNC(=O)c1cn(CC)c2ccc(S(=O)(=O)N(C)C3CCCCC3)cc2c1=O	Pf growth 48h 9.3µM, Pf growth 96h inconclusive
CC(C)C12CC[C@@]3(CC[C@H]4[C@@](C)(CCC[C@]4(C)C(=O)O)[C@@H]3C1)[C@@H](CN)C2	none (no result: HCV inhibitor, Pf growth 48h, Pf growth 96h, AMA1 RON2 block, SARS PLP yeast)
Cc1cc2nc(C3CCCN(C(=S)Nc4ccccc4C)C3)[nH]c2cc1C (stereo not drawn)	HCV inhibitor 10µM
Cc1cccc(OCCC(=O)Nc2ccc(Cl)cc2F)c1	SARS PLP yeast inconclusive
COc1ccc2c(c1O)-c1cccc3c1C(C2)N(C)CC3 (stereo not drawn)	none (no result: HCV inhibitor, Pf growth 48h, Pf growth 96h, AMA1 RON2 block, SARS PLP yeast)
CS(=O)(=O)c1ccc(Cl)c(NC(=O)COC(=O)C23CC4CC(CC(C4)C2)C3)c1	Pf growth 48h 5.2µM, Pf growth 96h 8.3µM (no result: NS1 inh)
COC(=O)c1nn(-c2cccc(C)c2)c2nnc(Cc3ccc(C)cc3)c(=O)n12	none
Cc1cccc(S(=O)(=O)NC(=O)C2(C)CCN2C(=O)c2sccc2C)c1 (stereo not drawn)	none (no result: HCV inhibitor, Pf growth 48h, Pf growth 96h, SARS PLP yeast, NS1 inh)
CCCc1nnc(SCC(=O)Nc2nccs2)o1	Pf growth 48h 9.3µM (no result: SARS PLP yeast)
COc1ccccc1NS(=O)(=O)c1cc(NC(=O)CCNC(C)=O)ccc1N1CCCCC1	HCV inhibitor inconclusive, Pf growth 48h inconclusive, Pf growth 96h 10µM (no result: NS1 inh)
Cc1nn(-c2ccccc2)c2sc(C(=O)c3c(N)n(C)c(=O)n(C)c3=O)cc12	Pf growth 48h 1.5µM, Pf growth 96h inconclusive
